# About 8,800 targets were measured; listed, in parts, are those with a hit and a random draw of the rest. About 0.5% of all pairs of compound and target were hits.
# Compound: CC1=C2C(=CC=C1)N=C(N(C2=O)C3=CC=CC=C3C)CN4C=NC5=C(N=CN=C54)N
# Assay: log2 fold change, soluble protein after heating vs DMSO (PISA); higher = thermal stabilisation; K562 lysate, 10 uM; active = over 0.2 and 3.5 SD of the protein, either way, in both replicates (recomputed)
# How it was run: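 Dounce homogenisation of K562 pellets in PBS pH 7.4 with 1 mM MgCl2 produced a crude extract, used at 1 mg/mL protein. Exposure to 10 μM compound lasted 30 min, and aliquots were then heated for 3 min across 48°C-58°C, pooled and brought to 0.5% NP-40 at 4°C. The supernatant after 21,000xg for 90 min was quantified by TMTpro 16plex LC-MS/MS with channel sums equalised. Duplicate values are given as log-two fold change in thermal stability relative to solvent controls.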
# UniProt Q92538, sequence (Q92538 whole entry, looked up): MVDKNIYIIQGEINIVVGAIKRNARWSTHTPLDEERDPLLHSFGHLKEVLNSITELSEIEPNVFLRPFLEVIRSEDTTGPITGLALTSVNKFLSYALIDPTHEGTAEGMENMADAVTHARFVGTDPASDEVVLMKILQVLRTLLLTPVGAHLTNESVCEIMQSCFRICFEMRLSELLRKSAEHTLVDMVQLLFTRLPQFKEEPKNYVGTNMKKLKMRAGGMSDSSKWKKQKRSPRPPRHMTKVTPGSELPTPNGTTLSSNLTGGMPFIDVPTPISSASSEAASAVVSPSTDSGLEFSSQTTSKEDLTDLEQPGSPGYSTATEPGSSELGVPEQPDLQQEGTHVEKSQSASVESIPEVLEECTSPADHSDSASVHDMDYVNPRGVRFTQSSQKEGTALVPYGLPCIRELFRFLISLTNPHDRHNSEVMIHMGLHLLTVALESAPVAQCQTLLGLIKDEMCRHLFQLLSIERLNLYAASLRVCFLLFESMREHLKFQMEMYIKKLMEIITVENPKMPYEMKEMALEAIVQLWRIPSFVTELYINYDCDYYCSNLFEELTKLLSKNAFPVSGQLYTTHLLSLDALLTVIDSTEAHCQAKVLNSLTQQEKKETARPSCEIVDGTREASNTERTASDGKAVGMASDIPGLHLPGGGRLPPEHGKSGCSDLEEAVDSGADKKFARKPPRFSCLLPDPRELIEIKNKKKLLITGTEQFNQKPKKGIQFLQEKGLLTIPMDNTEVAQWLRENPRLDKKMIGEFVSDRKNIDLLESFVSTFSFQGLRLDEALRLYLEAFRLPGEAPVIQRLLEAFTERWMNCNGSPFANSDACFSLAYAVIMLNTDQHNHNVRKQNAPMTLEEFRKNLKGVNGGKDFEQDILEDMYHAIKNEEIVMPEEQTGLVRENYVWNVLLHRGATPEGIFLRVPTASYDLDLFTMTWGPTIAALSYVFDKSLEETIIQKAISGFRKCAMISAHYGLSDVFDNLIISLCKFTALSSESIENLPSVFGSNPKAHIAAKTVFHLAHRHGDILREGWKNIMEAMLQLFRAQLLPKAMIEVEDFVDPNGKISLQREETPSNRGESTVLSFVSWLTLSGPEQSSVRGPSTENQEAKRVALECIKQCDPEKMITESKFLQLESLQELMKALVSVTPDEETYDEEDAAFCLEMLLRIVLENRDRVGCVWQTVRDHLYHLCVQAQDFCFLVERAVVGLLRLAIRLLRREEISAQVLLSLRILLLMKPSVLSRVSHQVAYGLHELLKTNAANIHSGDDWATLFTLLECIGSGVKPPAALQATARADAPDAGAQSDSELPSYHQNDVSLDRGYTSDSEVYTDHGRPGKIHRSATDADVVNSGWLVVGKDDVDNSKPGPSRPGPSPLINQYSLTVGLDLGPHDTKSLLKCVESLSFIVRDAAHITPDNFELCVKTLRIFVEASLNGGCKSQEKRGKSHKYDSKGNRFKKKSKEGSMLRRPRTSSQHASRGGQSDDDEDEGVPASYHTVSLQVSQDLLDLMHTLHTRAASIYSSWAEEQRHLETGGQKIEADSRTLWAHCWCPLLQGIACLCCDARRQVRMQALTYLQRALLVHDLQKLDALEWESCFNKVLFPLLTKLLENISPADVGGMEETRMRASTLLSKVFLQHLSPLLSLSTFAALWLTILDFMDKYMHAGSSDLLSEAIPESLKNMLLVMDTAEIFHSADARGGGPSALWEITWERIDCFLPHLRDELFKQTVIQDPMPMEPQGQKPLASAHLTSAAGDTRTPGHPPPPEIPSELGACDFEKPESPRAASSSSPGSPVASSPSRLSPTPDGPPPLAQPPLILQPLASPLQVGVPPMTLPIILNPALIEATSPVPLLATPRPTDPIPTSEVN
# UniProt Q8TB52, sequence (Q8TB52 whole entry, looked up): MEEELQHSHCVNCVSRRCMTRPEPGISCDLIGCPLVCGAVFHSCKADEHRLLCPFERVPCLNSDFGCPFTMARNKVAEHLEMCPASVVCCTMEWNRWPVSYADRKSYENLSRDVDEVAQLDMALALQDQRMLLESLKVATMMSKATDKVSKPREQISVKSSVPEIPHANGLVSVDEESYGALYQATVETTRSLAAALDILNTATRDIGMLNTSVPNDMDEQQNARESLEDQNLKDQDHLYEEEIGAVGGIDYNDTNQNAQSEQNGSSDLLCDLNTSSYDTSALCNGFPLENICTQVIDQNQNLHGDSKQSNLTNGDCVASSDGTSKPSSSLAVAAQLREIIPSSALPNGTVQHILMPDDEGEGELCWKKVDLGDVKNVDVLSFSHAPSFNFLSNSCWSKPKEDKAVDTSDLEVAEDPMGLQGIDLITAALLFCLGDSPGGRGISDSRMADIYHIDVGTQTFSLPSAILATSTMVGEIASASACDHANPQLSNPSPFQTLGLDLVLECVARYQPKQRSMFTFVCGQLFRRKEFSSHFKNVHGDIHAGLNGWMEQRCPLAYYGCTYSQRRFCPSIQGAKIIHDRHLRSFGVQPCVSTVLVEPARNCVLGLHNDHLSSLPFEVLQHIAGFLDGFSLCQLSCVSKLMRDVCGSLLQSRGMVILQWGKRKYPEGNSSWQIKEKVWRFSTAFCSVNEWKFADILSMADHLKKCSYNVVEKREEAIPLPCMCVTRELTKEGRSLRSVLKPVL
# UniProt P51114, sequence (P51114 whole entry, looked up): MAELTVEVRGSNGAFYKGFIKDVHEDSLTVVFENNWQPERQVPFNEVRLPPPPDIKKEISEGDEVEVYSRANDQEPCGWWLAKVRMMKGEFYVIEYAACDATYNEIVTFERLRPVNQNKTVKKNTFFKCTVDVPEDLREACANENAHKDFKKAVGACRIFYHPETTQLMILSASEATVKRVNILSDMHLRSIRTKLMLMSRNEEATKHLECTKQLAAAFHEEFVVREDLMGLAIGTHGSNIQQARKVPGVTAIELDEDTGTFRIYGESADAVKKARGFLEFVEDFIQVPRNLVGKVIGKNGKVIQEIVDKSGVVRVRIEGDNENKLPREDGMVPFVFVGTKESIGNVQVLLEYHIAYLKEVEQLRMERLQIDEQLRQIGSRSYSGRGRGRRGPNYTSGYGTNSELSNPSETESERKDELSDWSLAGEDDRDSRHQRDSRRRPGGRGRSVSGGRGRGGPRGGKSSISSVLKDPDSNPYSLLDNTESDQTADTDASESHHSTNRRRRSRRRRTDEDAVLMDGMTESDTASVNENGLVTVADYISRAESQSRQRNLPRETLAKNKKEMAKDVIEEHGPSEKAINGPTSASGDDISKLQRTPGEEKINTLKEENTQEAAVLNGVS
# UniProt P11413, sequence (P11413 whole entry, looked up): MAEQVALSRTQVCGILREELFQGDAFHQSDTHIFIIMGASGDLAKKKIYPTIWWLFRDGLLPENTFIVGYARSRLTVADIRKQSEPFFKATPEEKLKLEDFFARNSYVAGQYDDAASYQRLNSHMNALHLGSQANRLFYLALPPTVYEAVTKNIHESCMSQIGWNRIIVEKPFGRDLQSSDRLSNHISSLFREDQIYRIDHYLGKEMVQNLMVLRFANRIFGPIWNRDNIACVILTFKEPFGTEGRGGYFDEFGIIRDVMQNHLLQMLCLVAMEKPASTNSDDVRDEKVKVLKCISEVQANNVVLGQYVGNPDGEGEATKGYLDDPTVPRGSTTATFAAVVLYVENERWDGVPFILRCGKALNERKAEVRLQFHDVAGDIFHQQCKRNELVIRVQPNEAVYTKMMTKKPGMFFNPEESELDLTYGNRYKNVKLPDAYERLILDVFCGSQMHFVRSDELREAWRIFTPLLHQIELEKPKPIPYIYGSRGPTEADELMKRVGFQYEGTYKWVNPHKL
# UniProt Q8N5C7, sequence (Q8N5C7 whole entry, looked up): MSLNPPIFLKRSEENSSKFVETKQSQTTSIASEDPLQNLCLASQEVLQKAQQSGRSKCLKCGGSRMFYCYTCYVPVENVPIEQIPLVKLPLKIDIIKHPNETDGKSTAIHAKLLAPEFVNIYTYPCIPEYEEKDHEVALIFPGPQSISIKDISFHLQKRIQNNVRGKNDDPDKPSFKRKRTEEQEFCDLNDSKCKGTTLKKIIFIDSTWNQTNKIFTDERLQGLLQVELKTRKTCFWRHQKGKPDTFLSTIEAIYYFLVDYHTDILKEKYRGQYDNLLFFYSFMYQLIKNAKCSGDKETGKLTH
# UniProt Q13409, sequence (Q13409 whole entry, looked up): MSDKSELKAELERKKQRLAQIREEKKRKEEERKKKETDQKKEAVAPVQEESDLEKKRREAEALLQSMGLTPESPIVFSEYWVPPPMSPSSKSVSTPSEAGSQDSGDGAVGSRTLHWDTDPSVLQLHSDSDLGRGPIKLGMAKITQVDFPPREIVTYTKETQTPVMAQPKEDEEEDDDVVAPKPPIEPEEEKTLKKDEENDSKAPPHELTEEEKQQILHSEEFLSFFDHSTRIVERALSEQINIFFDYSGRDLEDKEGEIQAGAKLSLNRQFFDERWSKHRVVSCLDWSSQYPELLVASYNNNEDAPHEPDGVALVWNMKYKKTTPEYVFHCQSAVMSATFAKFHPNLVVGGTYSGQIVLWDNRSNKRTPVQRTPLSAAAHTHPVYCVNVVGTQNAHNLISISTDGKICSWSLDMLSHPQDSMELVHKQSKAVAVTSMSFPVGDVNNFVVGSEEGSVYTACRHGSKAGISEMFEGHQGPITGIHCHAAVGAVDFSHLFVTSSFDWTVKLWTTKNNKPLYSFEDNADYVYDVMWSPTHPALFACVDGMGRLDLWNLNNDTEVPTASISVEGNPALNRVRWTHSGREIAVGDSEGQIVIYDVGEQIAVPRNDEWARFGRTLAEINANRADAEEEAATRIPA
# UniProt P23919, sequence (P23919 whole entry, looked up): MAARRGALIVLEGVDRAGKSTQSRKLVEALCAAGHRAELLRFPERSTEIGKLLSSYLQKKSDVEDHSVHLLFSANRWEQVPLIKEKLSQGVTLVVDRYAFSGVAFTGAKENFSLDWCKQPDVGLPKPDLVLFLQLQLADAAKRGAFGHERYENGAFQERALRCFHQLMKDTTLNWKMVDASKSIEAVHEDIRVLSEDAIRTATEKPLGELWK
# UniProt Q9NPA8, sequence (Q9NPA8 whole entry, looked up): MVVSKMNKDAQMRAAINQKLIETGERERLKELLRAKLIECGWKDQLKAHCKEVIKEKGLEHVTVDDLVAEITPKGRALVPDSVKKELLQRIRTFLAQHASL
row,Target,log2 fold change
1,ENY2 (UniProt Q9NPA8),-0.162 (inactive)
2,DTYMK (UniProt P23919),-0.029 (inactive)
3,GALNT2 (UniProt Q10471),0.021 (inactive)
4,EPB41 (UniProt P11171),-0.023 (inactive)
5,GATAD2A isoform 3 (UniProt Q86YP4),0.032 (inactive)
6,FYB1 isoform 3 (UniProt O15117),0.095 (inactive)
7,EIF2B5 (UniProt Q13144),0.019 (inactive)
8,GBF1 (UniProt Q92538),0.005 (inactive)
9,GGA2 (UniProt Q9UJY4),-0.085 (inactive)
10,DTWD1 (UniProt Q8N5C7),-0.004 (inactive)
11,GGT7 (UniProt Q9UJ14),0.103 (inactive)
12,ERI1 (UniProt Q8IV48),-0.022 (inactive)
13,GAMT (UniProt Q14353),-0.002 (inactive)
14,FLT4 (UniProt P35916),-0.031 (inactive)
15,FBXO30 (UniProt Q8TB52),-0.041 (inactive)
16,G6PD isoform 2 (UniProt P11413),0.011 (inactive)
17,ELF2 (UniProt Q15723),0.044 (inactive)
18,DYNC1I2 isoform 5 (UniProt Q13409),-0.012 (inactive)
19,ESYT2 (UniProt H7BXI1),-0.001 (inactive)
20,FXR1 (UniProt P51114),-0.009 (inactive)
21,GIGYF2 (UniProt Q6Y7W6),0.011 (inactive)
22,EXOC2 (UniProt Q96KP1),-0.013 (inactive)
23,DST (UniProt Q03001),0.111 (inactive)

# From the supplement of paper PMC10849652
